An excerpt weighted towards active compounds, which were near 7.9% of everything screened.
HT1080-NT tox – qHTS for induction of synthetic lethality in tumor cells producing 2HG: qHTS for the HT-1080-NT fibrosarcoma cell line | HT-1080-NT fibrosarcoma viability, CellTiter-Glo ATP luminescence, 48 h | Potency, µM (doses to about 46.1 µM), inactives show at the top dose activity, negative = less viability, hits mostly cytotoxic | actives 1.6% (n = 360,000) | AID 686970, 2013;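 also: NT is the 2HG producing partner of a matched IDH1 knockdown line; 0% = DMSO-treated cells and -100% = media-only wells without cells; nearly all actives have a fitted effect of over 55% in size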
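Compounds were tested in concentration-response format on HT-1080-NT cells for 48 hours at 37 degrees C. Cell viability came from CellTiter-Glo luminescence; curves were classified by r2, response magnitude and activity.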
HT1080 IDH1KD tx – qHTS for induction of synthetic lethality in tumor cells producing 2HG: qHTS for the HT-1080-IDH1KD cell line; HT-1080 IDH1 knockdown viability, ATP luminescence, 48 h; Potency, µM (top dose mostly 46.1 µM), for inactives: at the highest dose activity, negative = toxicity, most hits filed as cytotoxic; actives 2% (n = 360,000); AID 686971, 2013;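 also: 0% = DMSO wells and -100% = cell-free medium wells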
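CellTiter-Glo luminescence after 48 h compound exposure at 37 degrees C of IDH1-knockdown HT-1080 cells in 5% FBS RPMI. %Activity scaled between DMSO wells and cell-free media wells, with curves fitted and assigned curve classes.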
SW480 rerep – A quantitative high throughput screen for small molecules that induce DNA re-replication in SW480 colon adenocarcinoma cells. SW480 DNA re-replication, Hoechst DNA content imaging, 48 h. Potency, µM (top dose mostly 46.1 µM), for inactives: at the highest dose re-replication activation, usual class: activators. actives 1.8% (n = 340,000). AID 624297, 2012; also: % of control where 0% means no effect; nearly all actives have a fitted effect of over 55% in size
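First, 250 cells per well were seeded. Next, compound or vehicle (23 nL) was pinned in, plates sat 48 hr at 37 C. Finally Hoechst was added for 40 min before fluorescence scanning.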
KB-3-1 cytotox – qHTS assay for MDR1-selective chemotherapeutics: Primary screen using the parental adenocarcinoma cell KB-3-1. KB-3-1 viability, CellTiter-Glo ATP luminescence, 72 h. Potency, µM (highest dose often 46.1 µM), actives largely listed as cytotoxic. actives 1.4% (n = 400,000); also: % is scaled to controls: 0 for no effect and ±100 for the full control effect; nearly all actives have a fitted effect of over 60% in size
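Parental KB-3-1 viability, qHTS format: 72 h compound exposure, 37 °C; CellTiter-Glo; media-only wells and DMSO plates as controls; concentration-effect fits on corrected data.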
MCF10A rereplic – A quantitative high throughput screen for small molecules that induce DNA re-replication in MCF 10a normal breast cells; MCF 10A DNA re-replication, Hoechst nuclear intensity, 48 h; Potency, µM (titrated, usually from 46.1 µM), for inactives: top-dose activity, positive = re-replication, usual class: activators; actives 2.9% (n = 350,000); AID 624296, 2012; also: % of control where 0% means no effect; nearly all actives have a fitted effect of over 50% in size
KB-V1 MDR tox – qHTS assay for MDR1-selective chemotherapeutics: Primary screen using the drug-selected MDR subline cells KB-V1; KB-V1 MDR cells viability, CellTiter-Glo, 72 h; Potency, µM (doses to about 46.1 µM), hits mostly cytotoxic; actives 3.4% (n = 400,000); AID 1347076, 2019; also: % is scaled to controls: 0 for no effect and ±100 for the full control effect; nearly all actives have a fitted effect of over 60% in size
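Drug-selected KB-V1 cells, grown in DMEM lacking phenol red with 10% FBS, receive compound titrations; after three days at 37 degrees C, surviving cell ATP is quantified by CellTiter-Glo luminescence and responses normalized and curve-fitted.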
Numbers without * were called inactive; [ ] = remark or other dose. Calls follow the shape of the dose curve; as a rule, active = well fitted curve in the direction sought with a large enough effect; inconclusive = small, poorly fitted or top-dose-only effect, or another doubt; inactive = no such curve, though single readings can be large; an effect the other way counts as inactive or inconclusive. Potency is read from the fitted curve at half-maximal effect.

Results for CN1CCN(NC(=O)c2cc(-c3ccc(Br)s3)nc3ccccc23)CC1 ?
HT1080-NT tox: 20.6µM*; HT1080 IDH1KD tx: 23.1µM*; SW480 rerep: inconclusive; KB-3-1 cytotox: inactive; MCF10A rereplic: 23.1µM*; KB-V1 MDR tox: inactive

What do the screens show for `COc1ccccc1OCCn1c(C)c(C=O)c2ccccc21`?
HT1080-NT tox: -13.0%; HT1080 IDH1KD tx: -5.8%; SW480 rerep: -4.8%; KB-3-1 cytotox: inactive; MCF10A rereplic: -3.6%; KB-V1 MDR tox: inactive

What do the screens show for `COc1ccc(CNC(=O)c2cnc(N3CCCC3)nc2C)c(OC)c1`?
KB-3-1 cytotox: inactive; KB-V1 MDR tox: inactive

How did CCCn1c(N)c(C(=O)CSc2nnc(Cc3ccccc3)o2)c(=O)n(C)c1=O do in these assays?
HT1080-NT tox: -16.8%; HT1080 IDH1KD tx: inconclusive; SW480 rerep: -1.9%; KB-3-1 cytotox: inactive; MCF10A rereplic: 19.7%; KB-V1 MDR tox: 10.3µM*

What do the screens show for `Cc1ccc(S(=O)(=O)N2CCN(C(=O)c3ccc(Br)o3)CC2)c(C)c1`?
HT1080-NT tox: -20.0%; HT1080 IDH1KD tx: 0.0%; SW480 rerep: -12.1%; KB-3-1 cytotox: inconclusive; MCF10A rereplic: 12.8%; KB-V1 MDR tox: inconclusive

How did Cc1sc2ncn(CC(=O)NCc3ccccc3)c(=O)c2c1C do in these assays?
HT1080-NT tox: -13.2%; HT1080 IDH1KD tx: -15.5%; SW480 rerep: inconclusive; KB-3-1 cytotox: inconclusive; MCF10A rereplic: inconclusive; KB-V1 MDR tox: inactive

How did Cc1cccc2sc(NC(=O)C3c4ccccc4Oc4ccccc43)nc12 do in these assays?
HT1080-NT tox: -24.6%[9.24 µM]; HT1080 IDH1KD tx: inconclusive; SW480 rerep: inconclusive; KB-3-1 cytotox: inactive; MCF10A rereplic: 6.51µM*; KB-V1 MDR tox: inconclusive

How did CN1CCN(c2nc(-c3ccc(Br)cc3)nnc2-c2ccccc2)CC1 do in these assays?
HT1080-NT tox: inconclusive; HT1080 IDH1KD tx: 20.6µM*; SW480 rerep: -0.5%; KB-3-1 cytotox: inactive; MCF10A rereplic: inconclusive; KB-V1 MDR tox: 25.9µM*

How did CC(C)N1CCN(c2ccncc2S(=O)(=O)N2CCCCC2)CC1 do in these assays?
HT1080-NT tox: 12.2%; HT1080 IDH1KD tx: 14.7%; KB-3-1 cytotox: inactive; KB-V1 MDR tox: inactive

What do the screens show for `C[C@@H]1CN(S(=O)(=O)c2c(F)cccc2F)CCN1S(=O)(=O)c1ccc2c(c1)OCCO2`?
SW480 rerep: -2.1%; KB-3-1 cytotox: inactive; MCF10A rereplic: 2.8%; KB-V1 MDR tox: inactive

How did C=C(C)COc1ccc2c(CC)cc(=O)oc2c1C do in these assays?
HT1080-NT tox: -0.8%; HT1080 IDH1KD tx: -7.9%; SW480 rerep: -3.7%; KB-3-1 cytotox: inconclusive; MCF10A rereplic: 11.9%; KB-V1 MDR tox: 20.6µM*

Results for O=C(CN1C(=O)C(=O)N(Cc2ccccc2)C1=O)Nc1cc(Cl)cc(Cl)c1 ?
HT1080-NT tox: 23.1µM*; HT1080 IDH1KD tx: inconclusive; SW480 rerep: 18.4µM*; KB-3-1 cytotox: 23.1µM*; MCF10A rereplic: inconclusive; KB-V1 MDR tox: inconclusive

How did CCOc1ccc(OCC(=O)NCCS(=O)(=O)N2CCN(c3cccc(Cl)c3)CC2)cc1 do in these assays?
KB-3-1 cytotox: inactive; KB-V1 MDR tox: inactive
